Assay outcomes as filed in PubChem BioAssay.
Epigenetic reg: derepresses silenced GFP reporter in murine cells. 280,000 compounds, 0.2% hits. Potency, µM (titrated, usually from 53.9 µM), usual class: activators. AID 1865. murine LDR cells, GFP reporter derepression, 30 h; also: nearly all actives have a fitted effect of over 60% in size
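Readout is the number of GFP-expressing murine LDR cells, counted by cytometry following washing. Cells were treated with compound for 30 h at 37 C; the stably integrated CMV-GFP locus is normally silent.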
PINK1 expr mod: changes PINK1 expression; AID 624263; 410,000 compounds, 0.2% hits; Potency, µM (series often up to 76.6 µM), actives largely listed as activators; PINK1 immunofluorescence, high-content cytometry, 24 h; active = well fitted activation curve with a large enough effect; inconclusive = small, poorly fitted or top-dose-only effect; cell line not stated here; also: nearly all actives have a fitted effect of over 65% in size
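PINK1 protein, normally rapidly degraded, was detected by immunofluorescence after 24 hour compound treatment of a stable cell line. Titration data (5 concentrations) came from laser-scanning cytometry, with CCCP-treated wells as controls.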
Gal4-VP16 FLuc: counter-screen for ROR gamma inhibitors: Gal4-VP16 reporter | 310,000 compounds, 3.5% hits | Drosophila S2 Gal4-VP16 UAS-luciferase, luminescence, 20 h | Potency, µM (highest dose often 53.6 µM), usual class: inhibitors;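 also: Gal4-VP16 expression switched on by copper sulfate through the metallothionein promoter; nearly all actives have a fitted effect of over 50% in size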
ClpP mod: qHTS Assay for Activators of ClpP. AID 651965, 2013. ATP-dependent Clp protease proteolytic subunit (Bacillus subtilis (strain 168)), P80244. Potency, µM (doses to about 57.5 µM). purified B. subtilis ClpP, FRET peptide cleavage, 20 min. 340,000 compounds, 1.9% hits; active = well fitted falling curve with a large enough effect; inconclusive = small, poorly fitted or top-dose-only effect; inactive = no such curve, though single readings can be large or run the other way; also: the source files actives as falling curves though it sought activators and does not explain the sign; nearly all actives have a fitted effect of over 65% in size
Target sequence (P80244 whole entry, looked up): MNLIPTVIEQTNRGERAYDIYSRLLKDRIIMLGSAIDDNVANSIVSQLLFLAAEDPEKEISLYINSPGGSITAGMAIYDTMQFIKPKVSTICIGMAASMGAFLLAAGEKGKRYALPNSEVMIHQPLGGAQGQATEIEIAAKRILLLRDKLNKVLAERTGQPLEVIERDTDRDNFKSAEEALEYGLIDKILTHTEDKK
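Purified B. subtilis ClpP, 10 microg/mL final in Tris/HCl pH8 with KCl, BSA, glycerol and Tween-20, cleaved an Abz/nitrotyrosine-quenched decapeptide. Fluorescence (ex 320, em 430) was read at 0 and 20 min at room temperature. Delta was normalized to 5.8 microM ADEP and DMSO/no-enzyme controls.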
Sfp inh: blocks B. subtilis Sfp PPTase activity. Q9F4F7. Biochemical Sfp PPTase activity, qHTS. Potency, µM, hits mostly inhibitors. 310,000 compounds, 3.5% hits;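 also: the enzyme is Sfp with the accession as filed and its product quenches rhodamine fluorescence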
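Fluorescence-quenching assay: 15 nM Sfp-PPTase preincubated 15 min at room temperature with compound, then 5 uM rhodamine-CoA and 12.5 uM BHQ-2-labelled YbbR peptide added. Fluorescence (ex 525/em 598 nm) read at start and after 30 min; difference gives rate.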
RORg inh: inhibitors of mouse ROR gamma transcriptional activity | P51450 | Drosophila S2 Gal4-RORgamma UAS-luciferase reporter, 20 h | Potency, µM (series often up to 53.6 µM), hits mostly inhibitors | 310,000 compounds, 5.4% hits; also: nearly all actives have a fitted effect of over 60% in size
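Luminescence from a UAS-regulated Photinus luciferase reporter in stably transfected Drosophila Schneider cells is measured; decreased signal marks ROR gamma inhibition. Fusion expression is induced by 700 uM copper sulfate for 20 hr.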
A number is an active result; [ ] = dose if it differs, or a comment. The list is not random: actives were taken first. Their share in the collection is about 8.1%. Unless noted, calls follow the shape of the dose curve; as a rule, active = well fitted curve in the direction sought with a large enough effect; inconclusive = small, poorly fitted or top-dose-only effect, or another doubt; inactive = no such curve, though single readings can be large; an effect the other way counts as inactive or inconclusive.

For O=C(CCl)Nc1ccc2c(c1)OCO2 the results were Epigenetic reg inactive, PINK1 expr mod inactive, Gal4-VP16 FLuc inactive[10 µM], Sfp inh inactive and RORg inh 17.8µM.
Screening COc1cccc(C(=O)NC2CC(C)(C)Cc3c2cnn3-c2cccc(F)c2)c1OC (stereo unspecified) returned PINK1 expr mod inactive, Gal4-VP16 FLuc inactive, ClpP mod 14µM, Sfp inh inactive and RORg inh inactive.
Screening Cc1ccc2ccc(C(Nc3ccccn3)c3ccccc3)c(O)c2n1 (stereo unspecified) returned Epigenetic reg inactive, PINK1 expr mod inactive, Gal4-VP16 FLuc 4.5µM, ClpP mod inactive, Sfp inh inactive and RORg inh 5µM.
For Cc1cccc(NC(=O)Cn2cc(C(=O)C3CCCCC3)c3ccccc32)c1C the results were Epigenetic reg inconclusive, PINK1 expr mod inactive and ClpP mod inactive.
`CC1CCN(C(=S)c2cn(Cc3cccc(F)c3)c3ccccc23)CC1` gave Epigenetic reg inactive, PINK1 expr mod inactive, Gal4-VP16 FLuc inconclusive, Sfp inh inactive and RORg inh 10µM.
`CC(C)=NNC(=O)CN1C(=O)NC2NC(=O)NC21` (stereo unspecified) gave Epigenetic reg inactive, PINK1 expr mod inactive, Gal4-VP16 FLuc inactive, ClpP mod 28µM, Sfp inh inactive and RORg inh inconclusive.
Cc1cc(NC(=O)CSc2nnc(-c3cccc(Cl)c3)o2)no1 was read as PINK1 expr mod inactive, Gal4-VP16 FLuc inactive, ClpP mod inactive, Sfp inh inactive and RORg inh inconclusive.
Screening CCC(C)NC(=O)CSc1ccc(NC(C)=O)cc1 (stereo unspecified) returned Epigenetic reg inactive, PINK1 expr mod inactive, Gal4-VP16 FLuc inactive, ClpP mod inactive, Sfp inh inactive and RORg inh inactive.
For CCOc1ccc(-c2[nH]ncc2Oc2ccccc2OCC)c(O)c1 the results were Epigenetic reg inactive, PINK1 expr mod inactive, Gal4-VP16 FLuc inconclusive, ClpP mod inactive, Sfp inh inactive and RORg inh 10µM.
For CCn1c(C(c2ccccc2)c2ccccc2)n[nH]c1=S the results were Epigenetic reg inactive, PINK1 expr mod inactive, Gal4-VP16 FLuc inconclusive, ClpP mod inactive, Sfp inh inactive and RORg inh inconclusive.
Screening Cc1nn(C(=O)c2cccc(Cl)c2)c(C)c1S(=O)(=O)N1CCOCC1 returned Epigenetic reg inactive, PINK1 expr mod inactive and ClpP mod inactive.
Cc1ccc(Cl)cc1NC(=S)N(Cc1cccs1)C1CCCC1 was read as Epigenetic reg inactive, PINK1 expr mod inactive, Gal4-VP16 FLuc inconclusive, ClpP mod inactive, Sfp inh inactive and RORg inh 18µM.
For Cc1ccc(CCNC(=O)c2ccc3c(c2)c(C)c(C)n3Cc2ccccc2)cc1 the results were Epigenetic reg inactive, PINK1 expr mod inactive and ClpP mod 22µM.
Screening C(=N\Nc1ncnc2sc3c(c12)CCC3)/c1cccs1 returned Epigenetic reg inactive, Gal4-VP16 FLuc 5µM, Sfp inh inactive and RORg inh 2.5µM.
For CC(C)C[C@@H](CC(=O)N[C@@H](CCC(=O)O)CC(=O)O)NC(=O)[C@@H]1CNCC[C@H]1NC(=O)C[C@H](CCCN)NC(=O)C[C@H](Cc1ccccc1)NC(=O)[C@@H]1CNCC[C@H]1N the results were Epigenetic reg inactive, Gal4-VP16 FLuc inactive, Sfp inh inactive and RORg inh inactive.
For Cc1cc(C)cc(-n2ccn(Cc3ccc(F)cc3)c(=O)c2=O)c1 the results were Epigenetic reg inactive, PINK1 expr mod inactive and ClpP mod inactive.
Screening O=C(N/N=C/c1ccc2cccnc2c1)c1ccco1 returned Epigenetic reg inactive, PINK1 expr mod inactive, Gal4-VP16 FLuc 11µM, Sfp inh inactive and RORg inh inconclusive.
`CC(=O)N1CCCc2cc(S(=O)(=O)N3CCC(C(=O)NCCC(C)C)CC3)ccc21` gave Epigenetic reg inactive, PINK1 expr mod inactive and ClpP mod inactive.
`Cc1cccc(C)c1NC(=S)NCc1ccccc1` gave Epigenetic reg inactive, PINK1 expr mod inactive, Gal4-VP16 FLuc inactive, ClpP mod inactive, Sfp inh inactive and RORg inh inactive.
Screening Cc1ccccc1CNC(=O)CCSCc1cnn(-c2ccccc2)c1-n1cccc1 returned Epigenetic reg inactive, PINK1 expr mod inactive and ClpP mod inactive.
